Screens: PubChem BioAssay, several laboratories
Most compounds without a hit are left out; they make up all but 5% or so of the library.
EBI2 block = antagonists of human EBI2 receptor; EBI2 beta-arrestin recruitment, luminescence, 7a,25-OHC stimulated; inhibition, % at 5 µM; 360,000 tested, 0.81% active; P32249; in the data active = inhibition above about 38%;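 also: enzyme fragment complementation signal reports receptor beta-arrestin coupling in cells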
SENP6 inh = inhibitors of human SENP6 protease; AID 2599; Recombinant SENP6 catalytic domain, aminoluciferin luminescence; 330,000 tested, 1.8% active; Q9GZR1; inhibition, % at 10 µM;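 active = inhibition above about 50% at the single tested dose, limit read from the data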
Target sequence (Q9GZR1 628-1112 limits assumed): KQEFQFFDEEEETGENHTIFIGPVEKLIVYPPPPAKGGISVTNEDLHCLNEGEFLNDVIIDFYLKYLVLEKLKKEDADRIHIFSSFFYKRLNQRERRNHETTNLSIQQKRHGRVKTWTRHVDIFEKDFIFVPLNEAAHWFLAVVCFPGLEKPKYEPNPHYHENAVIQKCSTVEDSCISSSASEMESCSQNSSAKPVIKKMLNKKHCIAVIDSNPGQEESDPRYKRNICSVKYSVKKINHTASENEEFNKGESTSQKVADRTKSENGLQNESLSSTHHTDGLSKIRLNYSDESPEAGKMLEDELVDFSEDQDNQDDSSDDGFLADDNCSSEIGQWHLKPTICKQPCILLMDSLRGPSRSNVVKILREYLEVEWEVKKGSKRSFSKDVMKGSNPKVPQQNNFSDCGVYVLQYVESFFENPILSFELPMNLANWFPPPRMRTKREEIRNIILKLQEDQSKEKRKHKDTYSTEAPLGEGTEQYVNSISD
SENP8 block-1 = inhibitors of human SENP8 protease; Q96LD8; purified SENP8, Z-RLRGG-aminoluciferin cleavage, luminescence; inhibition, % at 10 µM; 330,000 tested, 1.2% active; AID 2540; in the data active = inhibition above about 50%
AHR act = activates the human aryl hydrocarbon receptor; 320,000 tested, 2.5% active; AID 2796; P35869; activation, % at 5 µM; AHR-responsive luciferase reporter cells, luminescence; in the data active = activation above about 47%
SENP8 block-2 = blocks human SENP8 cleavage of Nedd8 substrate; Q96LD8; recombinant SENP8, Nedd8 substrate fluorescence; inhibition, % at 20 µM; 360,000 tested, 0.64% active; AID 602440; in the data active = inhibition mostly above about 40%, no sharp cut-off; inactive = mostly below about 27%
SENP7 inh = inhibitors of human SENP7 protease; 330,000 tested, 1.5% active; Q9BQF6; inhibition, % at 5 µM; recombinant SENP7, Z-RLRGG-aminoluciferin luminescence, 40 min;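 active = inhibition above about 50% at the single test dose, limit read from the data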
EBI2 antag conf = confirmation of human EBI2 receptor antagonists | shares compounds with EBI2 block | EBI2 beta-arrestin luminescence, 7a,25-OHC antagonism | inhibition, % at 5 µM | 2,400 tested, 29% active | AID 651997;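 active = inhibition of at least 50%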
EBI2 agonist = activates EBI2, counter-screen for EBI2 antagonists | shares compounds with EBI2 block | EBI2-expressing cells, agonist mode, luminescence, 60 min; 0% vehicle, 100% 7α,25-dihydroxycholesterol control | activation, % at 5 µM | 2,400 tested, under 10 active | AID 652000;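 active = activation of at least 50%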
bGal counter = counter-screen for EBI2 antagonists: E. coli beta-galactosidase inhibition; inhibition, % at 5 µM; purified beta-galactosidase, luminescent Galacton Star, 15 min; 2,400 tested, 1% active; shares compounds with EBI2 block;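 active = replicate-average signal at least 3 plate SD below neutral wells, shown as high inhibition, flagging enzyme-inhibiting false positives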;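 also: higher means stronger loss of beta-gal luminescence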
Large screens that a line does not name were inactive (follow-up assays come after a bar, where shown).

CC(=O)c1ccc(OCC(=O)N2CCN(S(=O)(=O)c3ccc(Br)s3)CC2)cc1	EBI2 block 69 (no result: AHR act) | EBI2 antag conf inactive | EBI2 agonist inactive | bGal counter inactive
COC(=O)c1ccc2nc(-c3ccc(C#N)cc3)c(Cc3ccsc3)n2c1	EBI2 block 63 (no result: SENP6 inh, SENP8 block-1, AHR act, SENP7 inh) | EBI2 antag conf 52 | EBI2 agonist inactive | bGal counter inactive
CSc1ccccc1NC(=O)c1cc(-c2cccnc2)nc2ccc(Br)cc12	EBI2 block 41 | EBI2 antag conf inactive | EBI2 agonist inactive | bGal counter inactive
O=C(CSc1nnc(C23CC4CC(CC(C4)C2)C3)o1)Nc1ccc(N2CCOCC2)c(Cl)c1	EBI2 block 58.1 | EBI2 antag conf inactive | EBI2 agonist inactive | bGal counter inactive
O=C(Nc1cccnc1)/C(N=Nc1c(Cl)cccc1Cl)=C(\O)c1ccccc1	EBI2 block 51 | EBI2 antag conf inactive | EBI2 agonist inactive | bGal counter inactive
O=C(CSCc1ccccc1)N=Nc1c(O)[nH]c2ccccc12	none
COc1ccc(Cl)cc1NC(=O)C/C(C)=N/NC(=O)Cc1ccccc1	none
Cc1ccc2nc(NC(=O)CN3C(=O)NC4(CCCCC4)C3=O)sc2c1	none
Cc1nn(C2CC(O)C(O)C(CO)O2)c(=O)[nH]c1=O (stereo unspecified)	none (no result: SENP6 inh, SENP8 block-1, AHR act, SENP7 inh)
CN1CCN(S(=O)(=O)c2ccc(N(C)Cc3cccc(F)c3)nc2)CC1	none
O=C(Nc1cccc([N+](=O)[O-])c1)c1ccc(-c2ccccc2)cc1	none
O=C(NCC1CCCO1)c1ccc(OC2CCN(C(=O)C3CC3)CC2)cc1 (stereo unspecified)	none
O=[N+]([O-])c1ccc(N2CCN(C(=S)NCc3ccc(Cl)cc3)CC2)cc1	EBI2 block 52 | EBI2 antag conf inactive | EBI2 agonist inactive | bGal counter inactive
O=C(N[C@@H](Cc1ccccc1)C(=O)N1CCN(S(=O)(=O)c2ccccc2F)CC1)c1ccco1	none
CCN1CCN(C(=O)c2cc(=O)c3cc(C)ccc3o2)CC1	EBI2 block 66.9 | EBI2 antag conf inactive | EBI2 agonist inactive | bGal counter inactive
O=C(C[n+]1ccccc1)N/N=C/c1ccccc1C(F)(F)F	none
Cc1ccc2nc3n(c(=O)c2c1)-c1cc2ccccc2cc1C(=O)NC3Cc1ccccc1 (stereo unspecified)	EBI2 block 54 (no result: SENP6 inh, SENP8 block-1, AHR act, SENP7 inh) | EBI2 antag conf inactive | EBI2 agonist inactive | bGal counter inactive
Cc1ccc(C)c(N2CCN(C(=O)c3cc4c(C)nc5ccccc5c4o3)CC2)c1	EBI2 block 87.9 | EBI2 antag conf 60.1 | EBI2 agonist inactive | bGal counter inactive
COc1cc(C2NC(=O)NC(C)=C2C(C)=O)ccc1O (stereo unspecified)	none
O=C(NNS(=O)(=O)c1ccccc1)c1sccc1-n1cccc1	none
COc1ccc(-c2nc(-c3ccc(Br)o3)no2)cc1OC	none
CCCCN1C[C@H](CO)Oc2cccc(F)c2S1(=O)=O	none (no result: SENP6 inh, SENP8 block-1, AHR act, SENP7 inh)
CCC(C)NC(=O)CNC(=O)c1nn(-c2ccc(OC)cc2OC)c(=O)c2ccccc12 (stereo unspecified)	none
COc1ccc(-c2oc3ccccc3c2C#CC(C)(C)O)cc1	none
Cc1ccc(C)c(N2CCN(C(=O)c3ccc4nc(-c5ccco5)c(-c5ccco5)nc4c3)CC2)c1	EBI2 block 44 | EBI2 antag conf inactive | EBI2 agonist inactive | bGal counter inactive
CCCCCCCCCCSc1n[nH]c(N)n1	none
COc1ccccc1-c1cnc2c(Nc3cccc(OC(F)(F)C(F)F)c3)nccn12	EBI2 block 67.6 (no result: SENP6 inh, SENP8 block-1, AHR act, SENP7 inh) | EBI2 antag conf inactive | EBI2 agonist inactive | bGal counter inactive
Cc1ccc(-c2nnc(SCC(=O)NNC(=O)COc3ccccc3C)n2C)cc1	EBI2 block 53 | EBI2 antag conf inactive | EBI2 agonist inactive | bGal counter inactive
CCCCc1nnc(NC(=O)CC(=O)Nc2ccccc2C(=O)O)s1	none
